The campaign covered roughly 5,500 compounds. About 2,000 (36%) were called active. Another 18% or so got no clear call; they are omitted. Rule as the data show it: active = normalized growth mostly below about 0.91 (no sharp cut-off); inconclusive = no clear call, values can overlap the other calls; inactive = mostly above about 0.92. This is one part of the list.
Experiment: chemical genetic growth profiling, strain panel (AID 1159580);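 also: tested at 20 µM; growth read once vehicle control cultures reached saturation at 30 °C; 1 = growth at the plate median or of vehicle wells; lower values mean less growth of the strain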
Conditions: S. cerevisiae deletion strains, growth OD
[1] = locus YBR229C, strain ROT2, active compounds read low
[2] = locus YCL061C, strain MRC1, active compounds read low
[3] = locus YDL101C, strain DUN1, active compounds read low
[4] = locus YEL061C, strain CIN8, active compounds read low
[5] = locus YHR030C, strain SLT2, active compounds read low
[6] = locus YJR075W, strain HOC1, active compounds read low
[7] = locus YLR039C, strain RIC1, active compounds read low
[8] = locus YMR307W, strain GAS1, active compounds read low
[9] = locus YPL241C, strain CIN2, active compounds read low

Measured: normalized growth

N#C/C(=C\N(CCS(=O)(=O)c1ccc(Cl)cc1)Cc1cccs1)S(=O)(=O)c1ccc(Cl)cc1
inactive: locus YAL013W, strain DEP1, active compounds read low 0.999 | [1] 1.01 | [2] 1.02 | [3] 1 | locus YDR150W, strain NUM1, active compounds read low 1.08 | [4] 0.973 | locus YGR078C, strain PAC10, active compounds read low 1.01 | [5] 1.05 | locus YHR087W, strain rtc3, active compounds read low 1.01 | locus YJR043C, strain POL32, active compounds read low 1.03 | [6] 1.04 | locus YKL190W, strain CNB1, active compounds read low 0.987 | [7] 1.06 | locus YLR058C, strain SHM2 (second series), active compounds read low 1 | locus YLR085C, strain ARP6, active compounds read low 0.943 | locus YLR262C, strain YPT6, active compounds read low 1.06 | locus YML094W, strain GIM5, active compounds read low 0.981 | locus YMR219W, strain ESC1, active compounds read low 1 | locus YMR263W, strain SAP30, active compounds read low 1.09 | [8] 1.08 | locus YNL153C, strain GIM3, active compounds read low 1.03 | locus YNL298W, strain CLA4 (second series), active compounds read low 0.947 | locus YNL322C, strain KRE1, active compounds read low 0.996 | locus YNR030W, strain Alg12, active compounds read low 1 | locus YPL055C, strain LGE1, active compounds read low 1.13 | [9] 0.981 | locus YPR135W, strain CTF4, active compounds read low 1.19

COc1c2c(cc3c1OCO3)C13C=C[C@H](OC)CC1N(C2)CC3O (stereo not given in full)
inactive: locus YAL021C, strain ccr4, active compounds read low 0.966 | locus YAL026C, strain drs2, active compounds read low 0.976 | locus YAL030W, strain snc1, active compounds read low 0.996 | locus YBL061C, strain skt5, active compounds read low 0.984 | locus YBR009C, strain hhf1, active compounds read low 1 | locus YBR021W, strain FUR4, active compounds read low 1.06 | locus YBR023C, strain chs3, active compounds read low 0.981 | locus YBR171W, strain sec66, active compounds read low 1 | [1] 1 | locus YBR231C, strain swc5, active compounds read low 1 | locus YBR279W, strain paf1, active compounds read low 0.963 | locus YCL011C, strain gbp2, active compounds read low 0.969 | locus YCL016C, strain dcc1, active compounds read low 0.955 | locus YCL029C, strain bik1, active compounds read low 0.981 | [2] 0.979 | locus YCL069W, strain vba3, active compounds read low 0.991 | locus YCR088W, strain abp1, active compounds read low 0.991 | locus YDL005C, strain med2, active compounds read low 0.976 | locus YDL035C, strain GPR1, active compounds read low 1.03 | locus YDL040C, strain nat1, active compounds read low 1 | locus YDL074C, strain BRE1, active compounds read low 1.01 | [3] 0.985 | locus YDL185W, strain tfp1, active compounds read low 0.961 | locus YDL192W, strain arf1, active compounds read low 0.986 | locus YDR001C, strain nth1, active compounds read low 0.988 | locus YDR069C, strain doa4, active compounds read low 0.963 | locus YDR101C, strain arx1, active compounds read low 1.01 | locus YDR137W, strain rgp1, active compounds read low 0.953 | locus YDR159W, strain sac3, active compounds read low 0.968 | locus YDR162C, strain NBP2, active compounds read low 0.99 | locus YDR195W, strain ref2 0.966 | locus YDR297W, strain sur2, active compounds read low 0.976 | locus YDR318W, strain mcm21, active compounds read low 0.989 | locus YDR334W, strain swr1, active compounds read low 0.978 | locus YDR335W, strain msn5, active compounds read low 0.972 | locus YDR388W, active compounds read low 0.983 | locus YDR392W, strain spt3, active compounds read low 0.915 | locus YDR502C, strain sam2, active compounds read low 0.988 | locus YEL003W, strain gim4, active compounds read low 1 | locus YEL037C, strain rad23, active compounds read low 0.983 | locus YEL061C, strain CIN8 (second series), active compounds read low 0.984 | [4] 1 | locus YER015W, strain faa2, active compounds read low 0.972 | locus YER016W, strain bim1, active compounds read low 0.975 | locus YER110C, active compounds read low 0.97 | locus YER111C, strain swi4, active compounds read low 0.977 | locus YER155C, strain BEM2 (second series), active compounds read low 1.05 | locus YER155C, strain BEM2, active compounds read low 0.997 | locus YER167W, strain BCK2, active compounds read low 0.998 | locus YFR010W, strain ubp6, active compounds read low 1.02 | locus YGL078C, strain dbp3, active compounds read low 0.975 | locus YGL086W, strain mad1, active compounds read low 1 | locus YGL167C, strain pmr1, active compounds read low 0.999 | locus YGL173C, strain kem1, active compounds read low 1.01 | locus YGL227W, strain vid30, active compounds read low 0.987 | locus YGL240W, strain doc1, active compounds read low 1.04 | locus YGL248W, strain PDE1, active compounds read low 0.999 | locus YGL253W, strain hxk2, active compounds read low 0.963 | locus YGR135W, strain pre9, active compounds read low 0.972 | locus YGR252W, strain gcn5, active compounds read low 1.08 | locus YHR013C, strain ard1, active compounds read low 0.956 | locus YHR027C, strain rpn1, active compounds read low 0.989 | [5] 0.986 | locus YHR079C, strain IRE1 (second series), active compounds read low 0.986 | locus YHR094C, strain hxt1, active compounds read low 0.978 | locus YHR129C, strain ARP1, active compounds read low 0.994 | locus YHR142W, strain chs7, active compounds read low 0.951 | locus YHR200W, strain rpn10, active compounds read low 0.992 | locus YIL066C, strain RNR3, active compounds read low 1 | locus YIL073C, strain SPO22, active compounds read low 0.94 | locus YIL125W, strain kgd1, active compounds read low 0.984 | locus YIR030C, strain dcg1, active compounds read low 0.97 | locus YJL092W, strain hpr5, active compounds read low 0.982 | locus YJL095W, strain BCK1 (second series), active compounds read low 0.972 | locus YJL095W, strain BCK1, active compounds read low 0.975 | locus YJL115W, strain asf1, active compounds read low 0.957 | locus YJL129C, strain trk1, active compounds read low 0.95 | locus YJL134W, strain LCB3, active compounds read low 0.99 | locus YJL154C, strain vps35, active compounds read low 0.977 | locus YJL164C, strain tpk1, active compounds read low 1.02 | locus YJL166W, strain qcr8, active compounds read low 0.989 | locus YJL168C, strain set2, active compounds read low 0.985 | locus YJL187C, strain SWE1 (second series), active compounds read low 0.98 | locus YJL187C, strain SWE1, active compounds read low 0.987 | [6] 1 | locus YKL009W, strain mrt4, active compounds read low 0.992 | locus YKL068W, active compounds read low 0.98 | locus YKL085W, strain MDH1 (second series), active compounds read low 1 | locus YKL085W, strain MDH1, active compounds read low 1 | locus YKL160W, strain elf1, active compounds read low 0.95 | locus YKR001C, strain vps1, active compounds read low 0.99 | locus YKR026C, strain gcn3, active compounds read low 0.993 | locus YKR091W, strain srl3, active compounds read low 0.978 | locus YLL001W, strain dnm1, active compounds read low 0.996 | locus YLL026W, active compounds read low 0.98 | locus YLL041C, strain sdh2, active compounds read low 0.98 | locus YLR027C, strain aat2, active compounds read low 0.996 | [7] 1 | locus YLR058C, strain SHM2, active compounds read low 0.994 | locus YLR102C, strain apc9, active compounds read low 0.988 | locus YLR221C, strain rsa3, active compounds read low 1.04 | locus YLR258W, strain gsy2, active compounds read low 0.981 | locus YLR262C, strain YPT6 (second series), active compounds read low 1 | locus YLR268W, strain sec22, active compounds read low 1.02 | locus YLR320W, strain mms22, active compounds read low 1.02 | locus YLR342W, strain FKS1 (second series), active compounds read low 1.08 | locus YLR342W, strain FKS1, active compounds read low 0.988 | locus YLR357W, strain rsc2, active compounds read low 0.981 | locus YLR370C, strain arc18, active compounds read low 0.971 | locus YLR371W, strain rom2, active compounds read low 0.957 | locus YLR384C, strain iki3, active compounds read low 0.978 | locus YLR418C, strain cdc73, active compounds read low 1.01 | locus YML016C, strain PPZ1, active compounds read low 0.999 | locus YML032C, strain rad52, active compounds read low 1 | locus YML120C, strain ndi1, active compounds read low 1 | locus YML124C, strain tub3, active compounds read low 0.982 | locus YMR058W, strain fet3, active compounds read low 0.979 | locus YMR078C, strain ctf18, active compounds read low 0.967 | locus YMR125W, strain sto1, active compounds read low 0.98 | locus YMR129W, active compounds read low 0.965 | locus YMR205C, strain PFK2, active compounds read low 1.02 | locus YMR223W, strain ubp8, active compounds read low 0.986 | locus YMR231W, strain pep5, active compounds read low 0.993 | [8] 1.23 | locus YNL067W, strain RPL9B, active compounds read low 0.974 | locus YNL071W, strain lat1, active compounds read low 0.993 | locus YNL128W, strain TEP1, active compounds read low 0.985 | locus YNL209W, strain ssb2, active compounds read low 0.963 | locus YNL233W, strain BNI4, active compounds read low 1.01 | locus YNL248C, strain rpa49, active compounds read low 0.938 | locus YNL250W, strain rad50, active compounds read low 0.983 | locus YNL271C, strain bni1, active compounds read low 0.992 | locus YNL298W, strain CLA4, active compounds read low 0.985 | locus YNL307C, strain MCK1, active compounds read low 0.991 | locus YNL322C, strain KRE1 (second series), active compounds read low 0.983 | locus YNR049C, strain mso1, active compounds read low 0.954 | locus YNR052C, strain pop2, active compounds read low 0.977 | locus YOL012C, strain htz1 0.827 | locus YOL147C, strain pex11, active compounds read low 0.983 | locus YOR001W, strain rrp6, active compounds read low 1.05 | locus YOR061W, strain CKA2, active compounds read low 0.993 | locus YOR069W, strain VPS5, active compounds read low 0.986 | locus YOR070C, strain gyp1, active compounds read low 0.974 | locus YOR080W, strain dia2, active compounds read low 0.964 | locus YOR083W, strain WHI5, active compounds read low 0.928 | locus YOR106W, strain vam3, active compounds read low 0.957 | locus YOR136W, strain idh2, active compounds read low 0.992 | locus YOR144C, strain elg1, active compounds read low 0.99 | locus YOR184W, strain ser1, active compounds read low 1.04 | locus YOR265W, strain rbl2, active compounds read low 0.99 | locus YOR270C, strain vph1, active compounds read low 0.973 | locus YOR290C, strain snf2, active compounds read low 0.956 | locus YOR316C, strain cot1, active compounds read low 0.983 | locus YPL051W, strain arl3, active compounds read low 0.963 | locus YPL078C, strain atp4, active compounds read low 0.96 | locus YPL106C, strain sse1, active compounds read low 0.984 | locus YPL240C, strain hsp82, active compounds read low 0.992 | [9] 0.988 | locus YPR119W, strain clb2, active compounds read low 0.981 | locus YPR141C, strain kar3, active compounds read low 0.968 | locus YPR163C, strain tif3, active compounds read low 0.996 | locus YPR167C, strain met16, active compounds read low 0.981 | strain wtn01, active compounds read low 1.01

— PubChem BioAssay AID1159580 (chemical genetic matrix, 2015)
